Measured values: the supplement of paper PMC12340641
Structures can show the parent of a compound that is named as a salt.

How the values were obtained:
[1] = molecular target: IKZF1 (dCK*-IKZF1 fusion in HEK293FT) (UniProt Q13422); test: inhibition of IKZF1 HTRF signal (DMSO = 0%, pomalidomide 10 uM = 100%); higher = lower IKZF1 protein level; conditions: compound concentration: 5 uM, overnight (~20 h)
Procedure, shortened: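 For percent inhibition of IKZF1 signal, each plate was normalised to vehicle and to a reference degrader. Cells were HEK293FT stably expressing an IKZF1 fusion, plated at 2000/well in 384-well format and treated overnight at 37 °C with 5 μM compound, one well each. Lysates were probed overnight with a commercial HTRF total-IKZF1 antibody kit, with the 665/620 nm ratio background-subtracted and vehicle and degrader fixed at 0% and 100%.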

[2] = tested on: HEK293FT dCK*-only; test: relative growth in counter assay (no AraC = 100%, AraC + DMSO = 0%); higher = more growth rescue independent of IKZF1; conditions: compound concentration: 5 uM; AraC concentration: 0.3 uM; overnight pretreatment + 4 days AraC
Procedure, shortened: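 HEK293FT cells carrying only an engineered kinase construct were plated at 300 per well (384-well) and given 5 μM compound 2 h later. Following overnight at 37 °C, a nucleoside suicide substrate (0.3 μM) plus medium was added for 4 days. Hoechst 33342-stained nuclei were imaged and counted on day 5, with 100% assigned to wells without suicide substrate and 0% to substrate plus vehicle on each plate.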

[3] = tested on: HEK293FT dCK*-IKZF1; test: relative growth recovery (pomalidomide 10 uM = 100%, DMSO = 0%); higher = more growth rescue (IKZF1 fusion degradation); conditions: compound concentration: 5 uM; AraC concentration: 0.3 uM; overnight pretreatment + 4 days AraC
Procedure, shortened: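 Means of duplicates from different days are given for growth recovery, normalised per plate against a reference degrader and vehicle. The reference degrader set the 100% level and vehicle the 0% level. HEK293FT cells stably expressing a deoxycytidine kinase–IKZF1 fusion (300/well, 384-well) received 5 μM compound 2 h after seeding and, after overnight at 37 °C, 0.3 μM of a nucleoside suicide substrate plus medium for 4 days. Nuclei stained with Hoechst 33342 were then counted by whole-well imaging on day 5.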

Chain of IKZF1 (dCK*-IKZF1 fusion in HEK293FT) (Q13422 whole entry, looked up, the tested form may be a part): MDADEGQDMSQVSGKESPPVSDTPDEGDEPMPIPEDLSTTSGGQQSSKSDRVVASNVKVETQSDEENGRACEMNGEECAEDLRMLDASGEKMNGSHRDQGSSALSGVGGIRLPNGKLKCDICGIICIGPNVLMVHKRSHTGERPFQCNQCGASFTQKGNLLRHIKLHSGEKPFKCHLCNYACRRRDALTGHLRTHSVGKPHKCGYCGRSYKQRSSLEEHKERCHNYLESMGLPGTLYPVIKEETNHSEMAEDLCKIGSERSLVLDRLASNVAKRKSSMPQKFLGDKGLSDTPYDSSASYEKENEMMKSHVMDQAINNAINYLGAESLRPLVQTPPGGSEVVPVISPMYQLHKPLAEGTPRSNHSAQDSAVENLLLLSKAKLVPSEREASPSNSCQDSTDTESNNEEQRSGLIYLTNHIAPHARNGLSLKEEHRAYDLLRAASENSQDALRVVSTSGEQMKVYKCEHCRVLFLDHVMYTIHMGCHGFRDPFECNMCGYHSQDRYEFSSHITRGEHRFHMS

Compound	inhibition of IKZF1 HTRF signal [1] [%]	relative growth in counter assay [2] [%]	relative growth recovery [3] [%]
NC1CC(O[C@H]2C[C@@]([C@@](C)=O)(O)CC3=C2C(O)=C5C(C(C4=CC=CC(OC)=C4C5=O)=O)=C3O)OC(C)C1O (stereo partly drawn) [daunorubicin]	22	-35.4	-14.9
CCCCCCCC[N+](C)(C)Cc1ccccc1 [benzyldimethyloctylammonium]	-57.3	4.74	5.02
C[C@H]1O[C@@H](O[C@H]2[C@@H](O)C[C@H](O[C@H]3[C@@H](O)C[C@H](O[C@H]4CC[C@]5(C)C6C[C@@H](O)[C@]7(C)[C@@H](C8=CC(=O)OC8)CC[C@]7(O)C6CC[C@@H]5C4)O[C@@H]3C)O[C@@H]2C)C[C@H](O)[C@@H]1O (stereo partly drawn)	68.6	-34.9	-12.4
Cc1cc(N2CCCCC2)nc2ccccc12	-32	-2.77	-1.01
Nc1ccc(-c2nc3ccc(-c4nc5ccc(N)cc5[nH]4)cc3[nH]2)cc1	1.33	-6.2	-2.58
CCCCCCCCCCCCCCCC[N+](C)(C)CCN(Cc1ccc(OC)cc1)c1ncccn1 [thonzonium bromide]	21	-31	-10.3
O=C(c1cc(S(=O)(=O)Nc2ccccc2F)c(F)cc1Cl)N1CCN2CCC[C@@H]2C1	-26	-1.66	-3.52
Cc1cc(N)c2ccccc2[n+]1CCCCCCCCCC[n+]1c(C)cc(N)c2ccccc21	-29.5	-14.5	-3.15
CO/N=C1\C[C@]2(C[C@@H]3C[C@@H](C/C=C(\C)C[C@@H](C)/C=C/C=C4\CO[C@@H]5[C@H](O)C(C)=C[C@@H](C(=O)O3)[C@]45O)O2)O[C@H](/C(C)=C/C(C)C)[C@H]1C	-19.4	-0.37	-1.09
CCCCCCCC/C=C\CCCCCCCC(=O)NCCO [oleoylethanolamide]	-34.1	0.5	1.78
Oc1c(Cl)cc(Cl)c(Cl)c1Cc1c(O)c(Cl)cc(Cl)c1Cl [Hexachlorophene]	-78.9	0.51	-1.27
O=c1n(CC2CO2)c(=O)n(CC2CO2)c(=O)n1CC1CO1 (stereo not drawn) [Triglycidyl isocyanurate]	30.6	-31.7	-10.8
C/C(=C\c1csc(C)n1)[C@@H]1C[C@@H]2O[C@]2(C)CCC[C@H](C)[C@H](O)[C@@H](C)C(=O)C(C)(C)[C@@H](O)CC(=O)N1 [Ixabepilone]	-13.2	-33.8	-10.8
CCN(CC)CCOc1ccc2c(c1)C(=O)c1cc(OCCN(CC)CC)ccc1-2	-2.01	-26.5	-8.99
CC(=O)c1ccc(S(=O)(=O)NC(=O)NC2CCCCC2)cc1	-56.1	5.07	1.03
Cc1ccc2c(=O)c3ccccc3n(CCCN)c2c1C	-12.2	-35.5	-14.4
CCCCCCCCCCCCCCCC[N+](C)(C)C	22.3	-33.4	-11.7
CNCC(O)c1ccc(O)c(O)c1 (racemic) [DL-Adrenaline]	10.3	-3.86	-4.26
COc1cccc2c(O)c3c(O)c4c(c(O)c3c(O)c12)=C(O[C@H]1C[C@H](N)[C@H](O)[C@H](C)O1)C[C@](O)(C(C)=O)C=4 [Daunorubicin HCl]	56.3	-34.8	-13.9
Cc1c(S(=O)(=O)O)oc2c1C(=O)C(=O)c1c-2ccc2c1CCCC2(C)C [sodium-tanshinone-ii-a-sulfonate]	20.9	4.38	-1.25
C=CC(=O)Nc1cccc(Oc2nc(Nc3ccc(N4CCN(C)CC4)cc3)nc3ccsc23)c1 [Olmutinib]	-18.2	-23.3	-7.07

Compound	inhibition of IKZF1 HTRF signal [1] [%]	relative growth in counter assay [2] [%]	relative growth recovery [3] [%]
CCCCNC(=O)NS(=O)(=O)c1ccc(C)cc1	-29.8	0.26	-3.39
Nc1ccc2ncnc(NCCc3ccc(Oc4ccccc4)cc3)c2c1	20.9	-8.23	-2.79
CC[C@]1(O)C[C@H]2C[N@@](CCc3c([nH]c4ccccc34)[C@@](C(=O)OC)(c3cc4c(cc3OC)N(C=O)[C@H]3[C@@](O)(C(=O)OC)[C@H](OC(C)=O)[C@]5(CC)C=CCN6CC[C@]43[C@@H]65)C2)C1 [Vincristine (sulfate)]	-10.4	-34.5	-11.7
CCCCCCCCCCCC1=C(O)C(=O)C=C(O)C1=O [embelin]	-30.8	-6.94	-3.97
OCCN=CCNc1ccc(NCCNCCO)c2c(O)c3c(O)ccc(O)c3c(O)c12 [Mitoxantrone HCl]	-45.5	-34.8	-13.6
[2H]C([2H])([2H])C(O)(CCO[C@@H](C)[C@H]1CC[C@H]2/C(=C/C=C3/C[C@@H](O)C[C@H](O)C3=C)CCC[C@]12C)C([2H])([2H])[2H] [maxacalcitol]	-24.6	9.68	7.53
O=C1NC(=O)/C(=C/c2ccc(-c3ccc(F)cc3O)o2)S1	-15.8	-7.95	-0.795
c1ccc(CNc2nc(NCc3ccccc3)c3ccccc3n2)cc1	-15.7	-18.5	-4.85
Nc1ncnc2c1ncn2[C@@H]1O[C@H](COP(=O)(O)OP(=O)(O)OP(=O)(O)OP(=O)(O)OC[C@H]2O[C@@H](n3cnc4c(N)ncnc43)C(O)C2O)C(O)C1O (stereo partly drawn) [P1,P4-DI(adenosine-5')tetraphosphate ammonium salt]	-38	5.12	1.01
COc1ccc(NS(=O)(=O)c2ccc(N=Nc3ccc(O)c(C(=O)O)c3)cc2)nn1 [salazodine]	-2.92	6.32	-2.83
COC(=O)Nc1nc2ccc(C(=O)c3ccccc3)cc2[nH]1	-12.9	-32.6	-10.6
CC(=O)N(O)[C@@H]1c2cc(C#N)ccc2OC(C)(C)[C@H]1O	13.4	-4.7	-2.73
Cc1cc(NC(=O)C(c2ccccc2)N2CCCc3ccccc32)no1 (stereo not drawn)	-21.4	-9.71	1.48
O=C(NCc1ccc(OC(F)(F)F)cc1)C1c2ccccc2C(=O)N1C1CCOCC1 (stereo not drawn)	-25.8	-2.6	-1.02
CCC(=N\O)/C(C)=C/c1ccc(F)cc1	12.6	-3.61	-0.58
CC(CCc1ccc(O)cc1)NCCc1ccc(O)c(O)c1 (stereo not drawn) [Dobutamine HCl]	18.6	-5.22	-1.12
Nc1ncn([C@H]2C[C@H](O)[C@@H](CO)O2)c(=O)n1 [decitabine]	27.4	-31.5	-10.8
CN1CCCC(CC2c3ccccc3Sc3ccccc32)C1 (stereo not drawn) [metixene]	-23.4	2.04	1.64
CN1CCN(CCCN2c3ccccc3Sc3ccc(C(F)(F)F)cc32)CC1 [Trifluoperazine  HCl]	-1.13	28.7	3.73
Oc1c(CN2CCCC2)cc(COCc2ccccc2)c2cccnc12	-11.1	-34.9	-13.4
CN1CCC[C@@H]1CCO[C@](C)(c1ccccc1)c1ccc(Cl)cc1	-21.3	6.03	-3.56

Compound	inhibition of IKZF1 HTRF signal [1] [%]	relative growth in counter assay [2] [%]	relative growth recovery [3] [%]
Nc1ccc(-c2ccc3ncc4ccc(=O)n(-c5cccc(C(F)(F)F)c5)c4c3c2)cn1 [torin-2]	66.5	-34.6	-12.2
CCCCc1ccc2[nH]c(NC(=O)OC)nc2c1 [parbendazole]	-10.3	-34.4	-11.7
COc1nccnc1NS(=O)(=O)c1ccc(N)cc1 [sulfametopyrazine]	6.66	-7.5	-1.09
N=c1ccn2c(n1)O[C@H]1[C@H](O)[C@@H](CO)O[C@H]12 [Cyclocytidine HCl]	-19.3	-34	-12.9
Cc1cc(C2CCCCC2)n(O)c(=O)c1 [Ciclopirox]	24.4	-31.2	-11.9
CC[C@]1(O)C[C@H]2CN(CCc3c([nH]c4ccccc34)[C@@](C(=O)OC)(c3cc4c(cc3OC)N(C)[C@H]3[C@@](O)(C(=O)OC)[C@H](OC(C)=O)[C@]5(CC)C=CCN6CC[C@]43[C@@H]65)C2)C1 [Vinblastine Sulfate]	-11.7	-33.4	-11.7
O=C(N/N=C/c1ccc([N+](=O)[O-])o1)c1ccc(O)cc1	10.2	-1.19	-2
O=C(Nc1ccc(Cl)nc1)c1ccc(Cl)cc1	-32.9	4.25	3.85
C=C1/C(=C/C=C2\CCC[C@]3(C)[C@@H]([C@H](C)/C=C/[C@@H](C)C(C)C)CC[C@@H]23)C[C@@H](O)C[C@@H]1O [Doxercalciferol (Hectorol)]	-23	1.09	2.85
CN(C)CCCN1c2ccccc2Sc2ccc(Cl)cc21 [Chlorpromazine HCl]	-4.4	-6.37	-2.69
Oc1c(Cl)cc(Cl)c(Cl)c1Cc1c(O)c(Cl)cc(Cl)c1Cl	-36	-1.16	0.025
CCS(=O)(=O)N(C)[C@@H]1c2cc(C#N)ccc2OC(C)(C)[C@H]1O.CCS(=O)(=O)N(C)[C@H]1c2cc(C#N)ccc2OC(C)(C)[C@@H]1O (racemic) [chromanol-(+/-)]	-29.6	1.25	0.645
CCCCCCC[N+](CC)(CC)CCCCc1ccc(Cl)cc1 [clofilium]	-21.8	-3.59	-1.53
CN1CCC[C@@H]1CCO[C@](C)(c1ccccc1)c1ccc(Cl)cc1 [Clemastine Fumarate]	6.24	4.09	2.26
O=C1Nc2ccc(Cl)cc2[C@@](C#CC2CC2)(C(F)(F)F)O1 [Efavirenz]	0.88	-1.3	0.45
O=c1[nH]nc(Sc2ncc([N+](=O)[O-])s2)n1-c1ccc2c(c1)OCCO2	-27.9	-34.9	-12.8
CCCCCCc1ccc(O)cc1O	-30.8	4.87	2.99
c1cc2c(cc1C1CCCCC1)c1c3n2CCNC3CCC1 (stereo not drawn) [tetrindole]	-27.2	-33	-9.3
CCN1CCN(Cc2ccc(-c3cc4c(N[C@H](C)c5ccccc5)ncnc4[nH]3)cc2)CC1	-37.1	-18.1	-8.18
